Data on seven sequences can be found in publication PMC7862700, “An all-to-all approach to the identification of sequence-specific readers for epigenetic DNA modifications on cytosine”.

What all share (experiment): DAPPL (digital affinity profiling via proximity ligation, sequencing); 10 mM Tris-HCl pH 7.5, 50 mM NaCl, 1 mM DTT, 4% glycerol, room temperature, 30 min; GST-TFs on glutathione beads, 16-mer random dsDNA library, 0.1% formaldehyde crosslink after washing; high values mean tight binding
Conditions in all cases: protein: recombinant; tags: N-terminal GST; dsDNA, one strand shown

The target in one assay is T1, ERF (Homo sapiens, UniProt P50548 1-548).
T1 sequence: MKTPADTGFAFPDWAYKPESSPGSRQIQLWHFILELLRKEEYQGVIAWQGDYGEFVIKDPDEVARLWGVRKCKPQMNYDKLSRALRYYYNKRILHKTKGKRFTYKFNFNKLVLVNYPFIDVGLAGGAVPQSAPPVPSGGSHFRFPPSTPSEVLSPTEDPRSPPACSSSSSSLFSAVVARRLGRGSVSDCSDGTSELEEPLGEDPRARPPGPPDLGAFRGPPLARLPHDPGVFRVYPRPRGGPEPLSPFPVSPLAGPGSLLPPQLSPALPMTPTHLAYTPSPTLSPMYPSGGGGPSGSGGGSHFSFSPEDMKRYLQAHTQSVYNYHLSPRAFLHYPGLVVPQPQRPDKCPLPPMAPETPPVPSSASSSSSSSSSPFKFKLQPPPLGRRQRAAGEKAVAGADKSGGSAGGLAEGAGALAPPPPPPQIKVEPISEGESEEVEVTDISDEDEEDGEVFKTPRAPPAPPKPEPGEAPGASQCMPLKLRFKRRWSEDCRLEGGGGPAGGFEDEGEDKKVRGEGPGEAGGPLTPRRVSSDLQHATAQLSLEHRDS
The procedure, abridged: (§1)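 Each value of binding signal is a hexamer's read frequency for a factor divided by the same hexamer's frequency in the tag-only sample. Barcoded, bead-captured GST fusions of human transcription factors made in yeast were pooled with that sample and incubated with 200 nmole of a random double-stranded 16-mer DNA library in Tris/NaCl/DTT/glycerol buffer at room temperature for 30 min. Washing, 0.1% formaldehyde crosslinking, proximity ligation, PCR and Illumina NextSeq500 sequencing followed.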

A further assay has as its target T2, ETV3L (Homo sapiens, UniProt Q6ZN32 1-361).
T2 sequence: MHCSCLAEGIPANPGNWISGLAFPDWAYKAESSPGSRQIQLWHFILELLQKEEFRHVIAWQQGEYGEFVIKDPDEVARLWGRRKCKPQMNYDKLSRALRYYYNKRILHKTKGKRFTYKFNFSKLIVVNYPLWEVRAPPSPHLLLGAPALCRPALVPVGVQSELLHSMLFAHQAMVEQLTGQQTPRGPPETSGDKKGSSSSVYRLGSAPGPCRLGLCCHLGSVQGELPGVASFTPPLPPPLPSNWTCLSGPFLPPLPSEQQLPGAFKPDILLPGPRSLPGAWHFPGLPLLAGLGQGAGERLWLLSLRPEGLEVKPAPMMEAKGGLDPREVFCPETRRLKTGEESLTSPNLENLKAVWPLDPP
An outline of the steps:
as §1

The target in another assay is T3, ETS2 (Homo sapiens, UniProt P15036 1-469).
T3 sequence: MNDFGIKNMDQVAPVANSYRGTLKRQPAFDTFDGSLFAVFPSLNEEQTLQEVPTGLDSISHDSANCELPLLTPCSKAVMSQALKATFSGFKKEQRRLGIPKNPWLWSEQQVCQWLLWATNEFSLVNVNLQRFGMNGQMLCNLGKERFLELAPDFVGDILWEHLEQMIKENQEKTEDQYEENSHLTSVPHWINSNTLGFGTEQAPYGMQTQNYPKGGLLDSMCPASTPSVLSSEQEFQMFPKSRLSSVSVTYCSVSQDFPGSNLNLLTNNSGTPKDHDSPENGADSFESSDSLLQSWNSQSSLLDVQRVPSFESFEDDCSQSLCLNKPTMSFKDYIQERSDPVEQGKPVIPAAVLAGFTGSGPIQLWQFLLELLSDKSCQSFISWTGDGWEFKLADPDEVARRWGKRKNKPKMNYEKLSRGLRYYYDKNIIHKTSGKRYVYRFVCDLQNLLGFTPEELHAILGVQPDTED
An outline of the steps: as §1

In the next assay the target is T4, SPDEF (Homo sapiens, UniProt O95238 1-335).
T4 sequence: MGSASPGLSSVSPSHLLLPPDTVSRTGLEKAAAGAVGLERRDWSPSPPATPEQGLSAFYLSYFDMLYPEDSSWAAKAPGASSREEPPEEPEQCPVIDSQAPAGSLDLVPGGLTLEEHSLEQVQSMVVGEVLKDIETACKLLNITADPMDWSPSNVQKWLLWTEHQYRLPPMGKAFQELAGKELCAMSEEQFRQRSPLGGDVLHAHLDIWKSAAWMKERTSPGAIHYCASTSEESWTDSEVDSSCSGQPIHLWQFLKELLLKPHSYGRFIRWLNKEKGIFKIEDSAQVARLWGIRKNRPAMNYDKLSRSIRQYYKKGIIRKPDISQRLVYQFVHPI
An outline of the steps: as §1

The target in another assay is T5, ETV7 (Homo sapiens, UniProt Q9Y603 1-341).
T5 sequence: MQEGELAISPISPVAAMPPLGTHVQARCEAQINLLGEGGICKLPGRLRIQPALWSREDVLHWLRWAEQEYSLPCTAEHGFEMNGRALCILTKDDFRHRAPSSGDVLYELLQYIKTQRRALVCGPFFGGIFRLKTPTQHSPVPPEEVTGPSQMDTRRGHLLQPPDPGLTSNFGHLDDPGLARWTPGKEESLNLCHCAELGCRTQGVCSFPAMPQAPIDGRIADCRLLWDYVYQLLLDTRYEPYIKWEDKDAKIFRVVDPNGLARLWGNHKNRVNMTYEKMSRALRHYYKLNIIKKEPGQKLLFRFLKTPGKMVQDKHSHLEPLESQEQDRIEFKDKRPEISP
An outline of the steps: as §1

In a further assay the target is T6, ETV3 (Homo sapiens, UniProt P41162-2 1-143).
T6 sequence: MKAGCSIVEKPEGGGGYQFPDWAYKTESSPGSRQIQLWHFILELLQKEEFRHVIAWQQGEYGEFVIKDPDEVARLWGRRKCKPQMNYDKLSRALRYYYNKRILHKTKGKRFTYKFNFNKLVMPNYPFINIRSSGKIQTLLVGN
The procedure, abridged:
as §1

Another assay has as its target ETV6 (Homo sapiens, UniProt P41212 1-452). The procedure, abridged:
as §1

A further assay deals with T7, ELF5 (Homo sapiens, UniProt Q9UKW6-2 1-255).
T7 sequence: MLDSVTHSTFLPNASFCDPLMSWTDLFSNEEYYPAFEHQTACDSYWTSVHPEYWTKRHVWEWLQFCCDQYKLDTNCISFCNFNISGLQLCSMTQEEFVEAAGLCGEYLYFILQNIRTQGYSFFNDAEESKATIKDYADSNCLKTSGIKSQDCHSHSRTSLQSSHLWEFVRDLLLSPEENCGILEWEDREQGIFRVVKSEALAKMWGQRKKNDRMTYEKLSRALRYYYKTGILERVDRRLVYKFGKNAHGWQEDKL
The procedure, abridged:
as §1

ETV6, sequence (P41212 whole entry): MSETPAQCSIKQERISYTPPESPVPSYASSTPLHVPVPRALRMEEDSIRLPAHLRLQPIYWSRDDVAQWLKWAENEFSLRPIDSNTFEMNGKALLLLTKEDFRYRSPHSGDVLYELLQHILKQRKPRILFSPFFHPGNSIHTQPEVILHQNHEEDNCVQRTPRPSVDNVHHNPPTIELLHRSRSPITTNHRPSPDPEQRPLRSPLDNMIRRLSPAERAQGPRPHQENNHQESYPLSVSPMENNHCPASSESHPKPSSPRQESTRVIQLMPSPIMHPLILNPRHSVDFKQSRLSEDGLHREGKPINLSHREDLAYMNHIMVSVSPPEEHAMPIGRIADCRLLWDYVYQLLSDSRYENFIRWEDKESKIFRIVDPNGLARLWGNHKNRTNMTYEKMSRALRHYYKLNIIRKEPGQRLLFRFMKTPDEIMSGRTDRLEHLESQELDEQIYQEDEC

For the sequence CATGTA, the binding signal in the assay with ERF is 1.2 fold enrichment (6-mer frequency, TF over GST control); in the assay with ETV3L, 1.16 fold enrichment (6-mer frequency, TF over GST control); with ETS2, 1.04 fold enrichment (6-mer frequency, TF over GST control); with SPDEF it was 1.13 fold enrichment (6-mer frequency, TF over GST control); with ETV7, 1.05 fold enrichment (6-mer frequency, TF over GST control); in the assay with ETV3 it was 1.18 fold enrichment (6-mer frequency, TF over GST control). In addition, the binding signal in the assay with ETV6 is 1.04 fold enrichment (6-mer frequency, TF over GST control).
Turning to CGCTTG, the binding signal in the assay with ERF was 1.06 fold enrichment (6-mer frequency, TF over GST control); in the assay with ETV3L, 1.01 fold enrichment (6-mer frequency, TF over GST control); with ETS2 it was 1.22 fold enrichment (6-mer frequency, TF over GST control); in the assay with SPDEF, 1.09 fold enrichment (6-mer frequency, TF over GST control); in the assay with ETV7, 1.01 fold enrichment (6-mer frequency, TF over GST control); with ETV3 it was 1.06 fold enrichment (6-mer frequency, TF over GST control). Moreover, the binding signal with ETV6 was 1.11 fold enrichment (6-mer frequency, TF over GST control).
GCAAAT: the binding signal in the assay with ERF was 1.11 fold enrichment (6-mer frequency, TF over GST control); with ETV3L, 1.05 fold enrichment (6-mer frequency, TF over GST control); with ETS2, 1.01 fold enrichment (6-mer frequency, TF over GST control); in the assay with SPDEF it was 1.11 fold enrichment (6-mer frequency, TF over GST control); with ETV7, 1.04 fold enrichment (6-mer frequency, TF over GST control); in the assay with ELF5, 1.01 fold enrichment (6-mer frequency, TF over GST control). Besides, the binding signal in the assay with ETV6 was 1 fold enrichment (6-mer frequency, TF over GST control).
Take CACTGG: the binding signal was 1.17 fold enrichment (6-mer frequency, TF over GST control) in the assay with ERF; 1.16 fold enrichment (6-mer frequency, TF over GST control) in the assay with ETV3L; 1.01 fold enrichment (6-mer frequency, TF over GST control) with ETS2; 1.02 fold enrichment (6-mer frequency, TF over GST control) with SPDEF; 1.03 fold enrichment (6-mer frequency, TF over GST control) with ETV7; 1.07 fold enrichment (6-mer frequency, TF over GST control) with ETV3. Moreover, the binding signal with ETV6 is 1.04 fold enrichment (6-mer frequency, TF over GST control).
On to GGCATT, for which the binding signal with ERF was 1.08 fold enrichment (6-mer frequency, TF over GST control); in the assay with ETV3L, 1.06 fold enrichment (6-mer frequency, TF over GST control); with ETS2, 1.09 fold enrichment (6-mer frequency, TF over GST control); with SPDEF it was 1 fold enrichment (6-mer frequency, TF over GST control); with ETV7, 1.05 fold enrichment (6-mer frequency, TF over GST control); with ETV3, 1.07 fold enrichment (6-mer frequency, TF over GST control). Also, the binding signal with ETV6 was 1.12 fold enrichment (6-mer frequency, TF over GST control).
Consider TCACAG, for which the binding signal in the assay with ERF is 1.02 fold enrichment (6-mer frequency, TF over GST control); with ETV3L, 1.13 fold enrichment (6-mer frequency, TF over GST control); with ETS2 it was 1.06 fold enrichment (6-mer frequency, TF over GST control); in the assay with SPDEF, 1.05 fold enrichment (6-mer frequency, TF over GST control); in the assay with ETV7, 1.11 fold enrichment (6-mer frequency, TF over GST control); with ETV3 it was 1.06 fold enrichment (6-mer frequency, TF over GST control). For the same sequence, the binding signal with ETV6 is 1.11 fold enrichment (6-mer frequency, TF over GST control).
As for TAACAG, the binding signal with ERF was 1.05 fold enrichment (6-mer frequency, TF over GST control); with ETV3L, 1.05 fold enrichment (6-mer frequency, TF over GST control); in the assay with ETS2 it was 1.03 fold enrichment (6-mer frequency, TF over GST control); with SPDEF it was 1.11 fold enrichment (6-mer frequency, TF over GST control); with ETV7 it was 1.09 fold enrichment (6-mer frequency, TF over GST control); in the assay with ETV3, 1.02 fold enrichment (6-mer frequency, TF over GST control). In addition, in the assay with ETV6, the binding signal is 1 fold enrichment (6-mer frequency, TF over GST control).
